# Screening data deposited in PubChem BioAssay by National Center for Advancing Translational Sciences (NCATS).
# FEN1 inh: inhibitors of human flap endonuclease 1; P39748; Recombinant FEN1 flap cleavage, fluorescence, 15 min; Potency, µM (doses to about 114 µM), usual class: inhibitors; hit rate 0.35% among 390,000; further: nearly all actives have a fitted effect of over 65% in size
#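 In this screen, 50 nM flap DNA substrate was added to 10 nM FEN1 pretreated with compound for 15 min at room temperature; cleavage was followed with reads at 0 and 15 min, and Hill fitting gave concentration–response parameters.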
# RECQ1 helicase: inhibitors of human RECQ1 DNA helicase; RECQ1 DNA unwinding, red fluorescence kinetic read; Potency, µM (doses to about 57.3 µM), usual class: inhibitors; hit rate 0.54% among 240,000; AID 2549; further: nearly all actives have a fitted effect of over 30% in size
#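 RECQ1T1 50 nM; forked duplex (20 bp + 30-nt ss tails) 200 nM, ATP 2 mM final; pH 8.0, 2 mM MgCl2, 2.5 ug/ml poly(dI-dC); 15 min compound preincubation; discontinuous kinetic read over 2 h at RT.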
# GCN5L2 inh: inhibitors of human GCN5L2 histone acetyltransferase; hit rate 0.21% among 390,000; Potency, µM (highest dose often 58.9 µM), hits mostly inhibitors; Q92830; GCN5L2 HAT assay, ThioGlo1 CoA-SH fluorescence; AID 504327
#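 ThioGlo1-coupled HAT assay: 20nM GCN5L2, 70uM acetyl-CoA, 75uM H3(1-25) peptide, pH 7.5. Fluorescence read at 340/540nm at start and after 20 min at room temperature.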
# PI5P4Ka inh: inhibitors of human PI5P4K alpha. hit rate 1.2% among 330,000. max response, %. AID 652105. PI5P4Kalpha enzyme, ADP-Glo luminescence, 60 min; hits give low values; active means max response of -50% or lower; inconclusive means between -30% and -50%; inactive means -30% or higher; further: value at the top dose of about 77 µM
# Target sequence (P48426 whole entry, looked up): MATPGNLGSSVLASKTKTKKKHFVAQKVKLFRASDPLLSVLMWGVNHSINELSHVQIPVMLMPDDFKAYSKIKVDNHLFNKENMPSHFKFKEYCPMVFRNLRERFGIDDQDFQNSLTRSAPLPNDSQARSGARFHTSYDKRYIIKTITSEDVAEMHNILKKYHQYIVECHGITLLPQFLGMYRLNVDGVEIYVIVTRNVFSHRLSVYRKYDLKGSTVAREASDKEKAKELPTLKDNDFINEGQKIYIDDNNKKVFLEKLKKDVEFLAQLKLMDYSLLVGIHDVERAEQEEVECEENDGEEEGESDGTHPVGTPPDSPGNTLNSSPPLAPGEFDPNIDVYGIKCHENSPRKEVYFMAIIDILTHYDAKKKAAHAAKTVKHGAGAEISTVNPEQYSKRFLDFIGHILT
#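 ADP-Glo luminescence end-point read after a 60 min room-temperature kinase reaction of PI5P4Kalpha plus substrate, initiated with ATP at 5 microM final. Buffer: 0.038 M HEPES pH 7.4, EGTA, 0.1% CHAPS, 5% DMSO.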
# APEX1 inh: blocks human APE1 abasic DNA cleavage; P27695; recombinant APE1, TAMRA/BHQ-2 abasic DNA cleavage fluorescence; Potency, µM (doses to about 65.8 µM), actives largely listed as inhibitors; hit rate 0.35% among 350,000; further: nearly all actives have a fitted effect of over 55% in size
#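 Incision of a quenched TAMRA/BHQ-2 THF abasic-site duplex (50 nM) by 0.75 nM APE1, after 15 min compound preincubation, measured as fluorescence increase over three 60 s reads. Values normalized to buffer, DMSO and NSC13755 control wells.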
# BLM helicase inh: Bloom syndrome helicase (human) inhibition; hit rate 0.2% among 350,000; P54132; recombinant BLM DNA unwinding, fluorescence dequenching; Potency, µM (top dose mostly 56.1 µM), actives largely listed as inhibitors; AID 2528; further: nearly all actives have a fitted effect of over 35% in size
# ADP-Glo interf: ADP-Glo luciferase interference, PI5P4K counter-screen; shares compounds with PI5P4Ka inh; 1,100 tested, under 10 active; ADP-Glo detection counter-screen, luciferase luminescence, no enzyme; Potency, µM (doses to about 76.9 µM), hits mostly inhibitors
# Numbers stand for hits; . = inactive; ? = inconclusive; / = no result shown; [ ] = another dose, or the depositor's remark. Sampled rows, rich in hits. Any-hit rate of the full collection: about 1.5%. Unless noted, the call rests on the fitted dose curve; in most records, active means well fitted curve in the direction sought with a large enough effect; inconclusive means small, poorly fitted or top-dose-only effect, or another doubt; inactive means no such curve, though single readings can be large; an effect the other way counts as inactive or inconclusive.
SMILES,FEN1 inh,RECQ1 helicase,GCN5L2 inh,PI5P4Ka inh,APEX1 inh,BLM helicase inh,ADP-Glo interf
CC[C@H](C)C(N)C(=O)O (stereo partly drawn),/,.,.,/,.,.,/
COC(=O)c1[nH]cnc1C(=O)c1ccccc1,.,.,.,-61,.,.,.
CN(CCO)c1nc(N)c2c(N)nc3c(c2c1C#N)CC(=O)N3C1CCCC1,/,?,.,/,?,.,/
CCCN1CNc2c(c(=O)[nH]c(=S)n2CCc2cc(C)cc(C)c2)C1,.,/,/,/,/,/,/
O=C(Cn1cnc2scc(-c3ccccc3)c2c1=O)NCc1ccco1,.,.,.,-65.9,?,.,.
CCN(C/C=C/C#CC(C)(C)C)Cc1cccc(OCc2cc(-c3ccsc3)cs2)c1,/,.,.,/,.,.,/
CC(=O)NCC(=O)OCC(=O)c1ccc(C)c(C)c1,.,.,.,/,.,.,/
O=c1c2ccccc2cnn1-c1nc2ccccc2[nH]1,.,.,.,-50,.,.,25µM
CCC(=O)OC1(C)C(=O)C=C2C=C(CCCC(=O)OC)OC=C2C1=O (stereo not drawn),?,.,/,?,.,.,/
CS(=O)(=O)c1ccc2nc(NC(=O)c3ccc(NS(=O)(=O)c4cccc([N+](=O)[O-])c4)cc3)sc2c1,.,.,.,-56.8,.,.,.
O=C1Nc2cc(C(=O)NCCCN3CCOCC3)ccc2S/C1=C/c1ccccc1F,.,/,.,.,.,.,/
O=C(CSc1nncn1-c1ccccc1)Nc1ccc(N2CCOCC2)cc1,.,.,.,-55.6,.,.,.
COc1cccc(NCc2nnc(SC(C(=O)N(C)C)c3ccccc3)n2C2CCCCC2)c1 (stereo not drawn),.,/,/,/,/,/,/
O=C(Nc1ccc2c(c1)OCO2)c1n[nH]c(=O)c2ccccc12,.,.,.,-56.9,.,.,.
Cc1ccc(NC(=O)CCC(=O)c2cccs2)cc1,.,.,.,.,.,.,/
O=C(NCc1ccccc1)c1cc2ccc(O)cc2oc1=O,.,/,.,-66,.,.,.
COc1cc(-c2cnc3c(NC=O)cc(-c4cccc(C(F)(F)F)c4)cn23)cc(OC)c1OC,/,/,/,.,/,/,/
COc1ccc(-c2csc(NC(=O)c3ccccc3F)c2C(=O)O)cc1,.,/,.,-51.3,.,.,.
COc1ccccc1C(=O)N=Nc1c(O)[nH]c2ccc([N+](=O)[O-])cc12,.,.,.,.,.,.,/
CN(C)c1ccc(/C=C2\NC(=O)NC2=O)cc1,.,/,/,/,/,/,/
CC(=O)Nc1ccc(CNc2nc(NC(C)C)nc3cc(-c4ccccc4)sc23)cc1,/,/,/,/,/,/,.
CC(C)(NC(=O)c1ccccc1)c1nc2ccccc2s1,.,/,.,-82,.,/,.
CC(C)CC(=O)N1C/C=C\C[C@@H](c2ccc(Cl)cc2)N(Cc2ccc(Cl)cc2)C(=O)[C@@H]1Cc1ccccc1,.,/,/,/,/,/,/
COc1cccc(-n2cc(C(=O)Nc3cccc(C(F)(F)F)c3)c3ccccc3c2=O)c1,.,/,.,/,/,.,/
O=C(COc1ccccc1C(=O)Nc1ccccc1)NCCCCc1ccccc1,.,/,/,/,/,/,/
SMILES,FEN1 inh,RECQ1 helicase,GCN5L2 inh,PI5P4Ka inh,APEX1 inh,BLM helicase inh,ADP-Glo interf
c1ccc(Nc2nc(NCC3CCCO3)c3ccccc3n2)cc1 (stereo not drawn),.,.,.,?,.,.,/
CC1CC=CC2C1C(=O)N(Cc1ccccc1)C2c1ccc(F)c(Br)c1 (stereo not drawn),.,.,/,/,.,.,/
Cc1cc(C)c(C#N)c(SCC(=O)c2ccccc2)n1,.,?,.,.,.,.,/
Cc1ccc2scc(N3CCN(c4ccc(F)cc4)CC3)c(=O)c2c1,.,/,.,/,/,.,/
CC1CCCCN1C(=O)Cn1cnc2cc([N+](=O)[O-])ccc2c1=O (stereo not drawn),.,.,.,-68.8,.,.,.
Cc1cc2nc(NC(=O)C3(C)CCN3C(=O)C(C)C)[nH]c2cc1C (stereo not drawn),/,/,/,?,/,/,.
O=C(COc1cccc2ccccc12)Nc1cc(Cl)ccc1C(=O)O,.,/,.,?,.,.,/
CCOC(=O)C1=C(C)N(CCCCCC(=O)O)C(=O)NC1c1ccccc1Cl (stereo not drawn),.,.,.,.,?,.,/
O=C(Cc1cccs1)Nc1ccc(N2CCOCC2)cc1,.,.,.,-53.1,?,.,.
COc1cc(C(=O)Nc2ccc3c(c2)C(=O)N(CCC(=O)O)C3=O)cc(OC)c1OC,.,.,.,.,.,.,/
COc1ccc(N=Nc2ccc(O)c3ncccc23)cc1,.,.,.,.,.,.,/
CC1Cc2ccccc2N1C(=O)CNc1cccc(S(=O)(=O)N2CCCC2)c1 (stereo not drawn),.,.,.,-66,.,.,.
CC(=O)N1CCc2c(sc(NC(=O)CSc3ccc(C)cc3)c2-c2nc3ccccc3s2)C1,.,/,.,/,/,.,/
CCCCc1cc2c(cn1)C(=O)C(C)(OC(C)=O)C(=O)C2 (stereo not drawn),/,.[11.5 µM],/,/,.[12.4 µM],.[12.4 µM],/
Cc1oc2ccc(OCc3ccccc3Cl)cc2c1C(=O)O,.,/,.,-61,.,.,.
